These results are taken from paper PMC12670160, “A drug-repurposing screen of FDA- and EMA-approved drugs identifies two NF-κB inhibitors active against eumycetoma” (Journal of Antimicrobial Chemotherapy, 2025).

Structures can show the parent of a compound that is named as a salt. Where two headings read alike, the source gives them in different places. The whole screen tested about 5,300 compounds, of which about 130 (2.5%) showed an effect of 50% or more. The list comes from a sample in which strong results are over-represented; it also holds similar structures and randomly drawn compounds.

The subject of the assay is M. mycetomatis strain mm55. The following applies: primary screen, metabolic activity vs growth control, 96 h, 2 µM, inhibitor.
The mark [1] stands for this setting: Madurella mycetomatis metabolic activity at 2µM (%).

Turning to `CC(=O)Nc1ccc(OCC(O)CNC(C)C)cc1` (centres unmarked) [ONC0002176, practolol], the “% viability” value came out at 73.91%.

Take `CN1CCN(C(=O)c2nc3cc(Cl)ccc3[nH]2)CC1` [ONC0003559, jnj10191584]: the “% viability” value was determined as 96.39%.

On to `COc1cc(O)c2c(c1)C(=O)c1cc(C)cc(O)c1C2=O` [ONC0004501, rheochrysidin physcione], for which the “% viability” value was determined as 41.39%.

Turning to `COc1cccc2c1C(=O)c1c(O)c3c(c(O)c1C2=O)C[C@@](O)(C(C)=O)C[C@@H]3O[C@H]1C[C@H](N)[C@H](O)[C@H](C)O1` [ONC0001686, daunorubicin], the “% viability” value is 72.25%.

In the case of `O=c1[nH]c(=O)n([C@H]2C[C@H](O)[C@@H](CO)O2)cc1Br` [ONC0001774, 5brdu], the “% viability” value is recorded as 105.2%.

Take `O=[N+]([O-])c1ccccc1S(=O)(=O)NC[C@H]1CC[C@H](CNCC2CCc3ccccc3C2)CC1` (some centres unmarked) [ONC0000121, ntncb]: the “% viability” value amounted to 80.22%.

For the molecule `c1ccc(C(O[C@@H]2CCCN(CCc3ccc4c(c3)OCO4)C2)c2ccccc2)cc1` [ONC0003094, zamifenacin], the “% viability” value turned out to be 77.83%.

`CCNC(=O)N1CCN(CCCC(c2ccc(F)cc2)c2ccc(F)cc2)CC1` [ONC0003498, amperozidehcl]: the “% viability” value worked out at 32.95%.

With `CC1=CC(=O)NS(=O)(=O)O1` [ONC0005569, acesulfame potassium], the “% viability” value is listed as 46%.

`O=CN1CCC(C(=O)NCCN2CCC(=C3c4ccccc4C=Cc4ccccc43)CC2)CC1` [ONC0001856, at1015]: the “% viability” value came to 84.57%.

In the case of `O=C(NC1CCN(Cc2ccccc2)CC1)c1ccc(I)cc1` [ONC0003079, 4ibp], the “% viability” value was found to be 71.08%.

As to `CC[C@H](NC(C)C)[C@H](O)c1ccc(O)c2[nH]c(=O)ccc12` (racemic) [ONC0000846, procaterol], the “% viability” value was determined as 72.96%.

Turning to `COc1ccc2[nH]c(C(=O)c3ccccc3)cc2c1` [ONC0001898, d64131], the “% viability” value came to 78.99%.

Consider `COc1c2ccoc2cc2oc(=O)ccc12` [ONC0003294, bergapten], for which the “% viability” value is 47.96%.

Turning to `COc1cc2c(NC3CCN(C)CC3)nc(N3CCCN(C)CC3)nc2cc1OCCCN(C)C` [ONC0000276, unc0224], the “% viability” value amounted to 85.54%.

Consider `C[N+](C)(C)[C@@H](Cc1c[nH]c(=S)[nH]1)C(=O)O` [ONC0003509, lergothioneine], for which the “% viability” value is given as 51.74%.

For `CC(=O)Nc1c(I)c(C(=O)O)c(I)c(N(C)C(C)=O)c1I` [ONC0002767, metrizoic acid], the “% viability” value was 98.58%.

Turning to `CC(=O)OC1[C@@H](N2CC[N+](C)(C)CC2)C[C@H]2[C@@H]3CC[C@H]4C[C@H](OC(C)=O)[C@@H](N5CC[N+](C)(C)CC5)C[C@]4(C)[C@H]3CC[C@]12C` (some centres unmarked) [ONC0001992, pipecuronium], the “% viability” value was 103.5%.

For the molecule `Nc1nc2nc[nH]c2c(=S)[nH]1` [ONC0003925, tioguanine], the “% viability” value came out at 107.9%.

Consider `CCn1cc(-c2cccc(C(F)(F)F)c2)c2sc(C(=N)NC3CCS(=O)(=O)CC3)cc2c1=O` [ONC0001085, ibrd9], for which the “% viability” value is 45.4%.

Regarding `c1cnc2cc3c(cc2n1)C1CNCC3C1` [ONC0004813, varenicline tartrate], the “% viability” value is 83.4%.

Regarding “Ac-PHSCN-NH2 [ONC0000745, atn161 trifluoroacetate salt]”, the “% viability” value is recorded as 72.86%.

Regarding `Cc1cccc(C)c1NC(=O)CN1CCN(CCCC(c2ccc(F)cc2)c2ccc(F)cc2)CC1` [ONC0002360, lidoflazine], the “% viability” value came to 112.8%.

Consider `CC(CN(C)C)CN1c2ccccc2Sc2ccccc21` (centres unmarked) [ONC0003228, trimeprazine tartrate], for which the “% viability” value under setting [1] was 94.09%.

For the molecule `CCCCCCc1ccc(O)cc1O` [ONC0000355, hexylresorcinol], the “% viability” value was found to be 72.69%.

Consider `CC(C)(C)NC[C@@H](O)COc1cccc2c1CCCC2=O` [ONC0002849, levobunolol], for which the “% viability” value worked out at 116.9%.

In the case of `N[C@@H]1C[C@H]1c1ccccc1` (racemic) [ONC0000562, tranylcypromine sulfate], the “% viability” value is 104.4%.

In the case of `COc1cc2c(Nc3ccc(Br)cc3F)ncnc2cc1OCC1CCN(C)CC1` [ONC0004515, vandetanib zd6474], the “% viability” value turned out to be 76.73%.

`NCC(=O)CCC(=O)O` [ONC0004291, aminolevulinic acid hydrochloride]: the “% viability” value worked out at 48.43%.

For `N[C@@H](CN1C=CC(=O)C(=O)C1)C(=O)O` [ONC0002117, lmimosine], the “% viability” value stood at 76.12%.

Take `CNc1nc(-c2ccc3c(N)n[nH]c3c2)cc(N2C[C@@H](C(=O)NC3CCCCC3)CC[C@H]2C)n1` [ONC0002484, gsk2334470]: the “% viability” value is listed as 37.41%.

Consider `O=C1NCN(c2ccccc2)C12CCN(CCCC(c1ccc(F)cc1)c1ccc(F)cc1)CC2` [ONC0003520, fluspirilene], for which the “% viability” value is reported as 48.06%.

Turning to `O=C(O)CN(CCN(CC(=O)O)CC(=O)O)CCN(CC(=O)O)CC(=O)O` [ONC0005432, gadopenteticacid], the “% viability” value under setting [1] was found to be 103.1%.

As for `NS(=O)(=O)NCCNc1nonc1C(=NO)Nc1ccc(F)c(Br)c1` [ONC0005250, epacadostat incb024360], the “% viability” value is recorded as 130.3%.

On to `COCCn1c2c([n+](Cc3cnccn3)c1C)C(=O)c1ccccc1C2=O` [ONC0001046, ym155], for which the “% viability” value turned out to be 83.36%.

With `O=C(O)COc1ccc(OCCNC[C@H](O)COc2ccccc2)cc1` [ONC0002275], the “% viability” value came out at 78.74%.

Turning to `COC(=O)c1cc(OC)c2c(c1-c1c(CO)cc(OC)c3c1OCO3)OCO2` [ONC0002187, bicyclol], the “% viability” value stood at 70.1%.

Consider `O=C(Nc1cc(C(F)(F)F)cc(C(F)(F)F)c1)c1cnc(Cl)nc1C(F)(F)F` [ONC0001396, sp100030], for which the “% viability” value is 126.3%.

`Cc1cc(O)c2c(c1)C(=O)c1cccc(O)c1C2=O` [ONC0005265, chrysophanic acid chrysophanol]: the “% viability” value came to 118.5%.

On to `Oc1c(Cl)cc(Cl)c2cccnc12` [ONC0002821, chloroxine], for which the “% viability” value turned out to be 92.76%.

For the molecule `Cc1cn([C@H]2O[C@@H](CO)[C@H](O)[C@@H]2F)c(=O)[nH]c1=O` [ONC0004549, clevudine levovir], the “% viability” value came out at 61.35%.

As to `O=C(O)c1ccc(CN2CCC(CN[C@@H]3C[C@H]3c3ccccc3)CC2)cc1` [ONC0001137, gsk2879552], the “% viability” value came out at 48.21%.

As for `Nc1nccc(/C=C/c2ccccc2)n1` [ONC0001621, tcn238], the “% viability” value was 73.65%.

For the molecule `NC(=O)c1cc[n+](CC2=C(C(=O)O)N3C(=O)[C@@H](NC(=O)Cc4cccs4)[C@H]3SC2)cc1` [ONC0005624, cefalonium], the “% viability” value was determined as 95.75%.

In the case of `CC1(C)[C@@H](O)CC[C@]2(C)[C@H]3C(=O)C=C4[C@@H]5C[C@@](C)(C(=O)O)CC[C@]5(C)CC[C@@]4(C)[C@]3(C)CC[C@@H]12` [ONC0003205, enoxolone], the “% viability” value is reported as 101.1%.

Take `FC(F)(F)Oc1ccc2[nH]c(-c3ccc(OCCOCCOc4ccc(-c5nc6cc(OC(F)(F)F)ccc6[nH]5)nc4)cn3)nc2c1` [ONC0000980, ai1049]: the “% viability” value came to 83.7%.

In the case of `COc1ccc(/C=C2\CCCN=C2c2cccnc2)c(OC)c1` [ONC0001889, gts21], the “% viability” value was found to be 72.7%.

For the molecule `C=Cc1c(C)c2cc3nc(c(CC(=O)O)c4[nH]c(cc5nc(cc1[nH]2)C(C)=C5CC)c(C)c4C(=O)O)C(CCC(=O)O)C3C` (centres unmarked) [ONC0000409, chlorophyllin chlorin e6], the “% viability” value was 49.9%.

For `COc1ccc(NS(=O)(=O)c2sc3ccc(Cl)cc3c2C)cc1N1CCNCC1` [ONC0005236, sb 271046], the “% viability” value is listed as 123.6%.

Take `CC(=O)[C@]1(O)Cc2c(O)c3c(c(O)c2[C@@H](O[C@H]2C[C@H](N)[C@H](O)[C@H](C)O2)C1)C(=O)c1ccccc1C3=O` [ONC0004533, idarubicin hcl]: the “% viability” value amounted to 43.23%.

As to `C[N+]1(C)CCC(=C(c2ccccc2)c2ccccc2)CC1` [ONC0004508, diphemanil methylsulfate], the “% viability” value worked out at 48.99%.

Take `OCC(O)COc1ccc(Cl)cc1` (centres unmarked) [ONC0002159, chlorphenesin]: the “% viability” value worked out at 67.41%.

Turning to `O=c1[nH]c2ccccc2n1C1CCN(CCCC(c2ccc(F)cc2)c2ccc(F)cc2)CC1` [ONC0000675, pimozide], the “% viability” value was 106.9%.

`O=C(Nc1ccc(Cl)cc1)Nc1ccc(Cl)c(Cl)c1` [ONC0003407, triclocarban]: the “% viability” value was 109.1%.

On to `C=CC1=C(C)c2cc3[nH]c(cc4nc(cc5[nH]c(cc1n2)c(C)c5CCC(=O)O)C(CCC(=O)O)=C4C)c(C)c3C=C` [ONC0000685, protoporphyrin ix], for which the “% viability” value turned out to be 98.29%.

Regarding `CC(C)N[C@@H]1CCn2c(=O)[nH]c3cccc(c32)[C@H]1O` [ONC0001941, zilpaterolhcl], the “% viability” value was found to be 67.69%.

Take `CCCN(CCC)CCc1ccc(OC)c(OCCc2ccccc2)c1` [ONC0000866, ne100]: the “% viability” value was found to be 62.29%.

Consider `c1ccc2sc(N3CCN(Cc4ccc5c(c4)OCO5)CC3)nc2c1` [ONC0000161, 214piperonylpiperazinylbenzothiazole], for which the “% viability” value turned out to be 77.89%.

`C[C@]12CC[C@@H]3c4ccc(O)cc4CC[C@H]3[C@@H]1CC[C@@H]2OC(=O)CCC1CCCC1` [ONC0000738, estradiol cypionate]: the “% viability” value came to 84.11%.

Regarding `O=c1[nH]c(=O)c2[nH]c(=O)[nH]c2[nH]1` [ONC0003522, uricacid], the “% viability” value was 130.7%.

Regarding `COc1ccc(S(=O)(=O)Nc2cc(Cl)cc(Cl)c2OC)cc1N1CCNCC1` [ONC0000041, sb399885], the “% viability” value is on record as 47.84%.

Take `Cc1oc2nc3c(c(NC(=O)CN4CCCC4=O)c2c1C)CCCC3` [ONC0001218, coluracetam]: the “% viability” value was 81.81%.
